In all, about 320,000 compounds went through this assay and about 22,000 (6.9%) were called active. Roughly 27% stayed inconclusive and do not appear here. The entries come from a sample that favours actives as a whole. Where a call stands in place of a potency, no number is given. Unmarked numbers belong to inactive results. Calls follow the shape of the dose curve; as a rule, active = well fitted inhibition curve with a large enough effect; inconclusive = small, poorly fitted or top-dose-only effect, or another doubt; inactive = no such curve, though single readings can be large or run the other way.
Potency is read from the fitted curve at half-maximal effect.

The experiment is described as follows: Primary qHTS for delayed death inhibitors of the malarial parasite plastid, 96 hour incubation. The following applies: P. falciparum luciferase reporter growth; series mostly up to 28.7 µM. The method, boiled down:
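Readout is luminescence from an integrated firefly luciferase in P. falciparum. Red cells, 2% hematocrit and 0.05% parasitemia final, were cultured with compound through two parasite generations (96 hours) at 37 C, 5% CO2.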
In the case of `CCCc1cc(=O)[nH]c(SCC(=O)c2c(N)n(CC(C)C)c(=O)n(C)c2=O)n1`, the Potency result was “inactive”.
The same measure, in the same setting: in the case of `CN1CCN(NC(=O)Nc2ccc(Br)cc2)CC1` it was “inactive”; in that of `O=S(=O)(c1cc(Cl)ccc1Cl)N1CCN(Cc2ccco2)CC1`, “inactive”.
Same read-out and setting: in the case of `COc1cc(/C=N/Nc2nc3ccccc3s2)ccc1O` it was “inactive”; in that of `Cn1c(CCN2CCCC2)nc2cc(NS(=O)(=O)c3ccccc3)ccc21`, “inactive”.
Same read-out and setting: in the case of `O=C(Nc1cccc([N+](=O)[O-])c1)Nn1cnnc1` it was “inactive”; in that of `COc1cccc(N2CC(NC(=O)c3ccc4ccccc4c3)CC2=O)c1` (configuration not stated), “inactive”.
On to `NC(=O)C1(C(N)=O)OC1c1ccc(Cl)cc1Cl` (configuration not stated), for which the Potency result was “inactive”.
Still for that read-out and setting: in the case of `Cc1ccc(S(=O)(=O)N(C)c2ccc(OCC(=O)OCC(=O)N(CC#N)c3ccccc3)cc2)cc1` it was “inactive”; in that of `O=C(O)CCCCCCCCc1cn(CN2C(=O)c3ccccc3C2=O)nn1`, “inactive”; in that of `CCCOc1ccc(-c2c(C(=O)N/N=C/c3ccco3)nnn2-c2nonc2N)cc1`, “inactive”.
On the same count and under the same terms, the result for `O=C(Nc1ccccc1C(=O)NCCCn1ccnc1)c1ccc(Cl)cc1Cl` reads “inactive”.
Same read-out and setting: the result for `CCCSc1nc2c(c(=O)n(C)c(=O)n2C)n1Cc1ccc(C)cc1` reads 13.1 µM (active); that for `COc1ccc(NS(=O)(=O)c2ccc3oc(SCC(N)=O)nc3c2)cc1`, “inactive”; that for `Cc1ccc(-c2csc(N3CCN(c4cc5c(cc4Cl)nc(-c4ccncc4)n5CCOCCO)CC3)n2)cc1`, 5.86 µM (active).
Regarding `CCOc1ccc(NC(=O)COc2ccc(S(=O)(=O)N3CCCC3)cc2)cc1`, the Potency entry is “inactive”.
The same measure, in the same setting: in the case of `CCN(C(=O)COc1ccc(C(=O)c2ccccc2)cc1)c1ccccc1` it was 11.7 µM (active); in that of `COc1ccc(CN2C(=O)CN=C2Nc2ccc(C)cc2C)cc1`, “inactive”.
Take `CC(=O)c1ccc(S(=O)(=O)N2CCC3(CC2)OCCO3)cc1`: the Potency entry was “inactive”.
The same measure, in the same setting: the result for `N#Cc1c(Cl)nc(-c2cccnc2)nc1-c1ccccc1` reads “inactive”.
The same measure, in the same setting: the result for `CCCCN1C(=O)c2ccc(C(=O)Nc3ccc(S(=O)(=O)N(C)C)cc3)cc2C1=O` reads “inactive”; that for `CC(=O)c1ccc(OCC(O)CN2CCN(S(=O)(=O)c3cccc(Br)c3)CC2)cc1` (configuration not stated), “inactive”.
For the compound `COc1ccccc1CNS(=O)(=O)CC12CCC(CC1=O)C2(C)C` (configuration not stated), the Potency entry is “inactive”.
Regarding `Cc1ccccc1CN1CCC(C(=O)Nc2ccc(Oc3cccnc3)cc2)CC1`, the Potency entry is “inactive”.
On to `COc1ccc(CNC(=O)Cc2ccc(-c3ccccc3)cc2)cc1OC`, for which the Potency entry was “inactive”.
In the case of `CN(Cc1ccccc1)CC(O)COc1ccc(CNCc2cc3ccccc3s2)cc1` (configuration not stated), the Potency is 4.15 µM (active).
The same measure, in the same setting: the result for `O=[N+]([O-])c1ccc2nc(-c3ccccn3)[nH]c2c1` reads “inactive”.
Same read-out and setting: in the case of `CCC(=O)c1ccc(OCC(=O)OCC(=O)N2CCc3ccccc3C2)cc1` it was “inactive”; in that of `COc1ccc(CCNS(=O)(=O)c2cn(C)nc2C)cc1`, “inactive”; in that of `CCc1nc2ccccc2c(C(=O)NCc2ccc(OC)cc2)c1C`, “inactive”.
The same measure, in the same setting: in the case of `CCC1CCC2(CC1)NC(=O)N(CC(=O)Nc1ccc(OC)cc1)C2=O` (configuration not stated) it was “inactive”.
Regarding `COc1ccc(CC(=O)Nc2cc(S(=O)(=O)N3CCCCC3)ccc2N2CCN(C)CC2)cc1`, the Potency is 6.57 µM (active).
As to `CCOC(=O)N1CCC(NC(=O)CCc2ccccc2)CC1`, the Potency result was “inactive”.
The same measure, in the same setting: the result for `COCCN1CCn2c(nc3cc(NS(C)(=O)=O)ccc32)C1` reads “inactive”; that for `O=C(CSc1nnc(-c2ccccc2O)o1)NC1CCCCC1`, “inactive”; that for `CC(=O)N(CCCN(C)C)c1nc2ccc(C)cc2s1`, “inactive”.
The same measure, in the same setting: in the case of `O=C(Nc1nc2ccc([N+](=O)[O-])cc2s1)c1ccc(S(=O)(=O)N2CCCc3ccccc32)cc1` it was “inactive”; in that of `CN1CCN(c2ccc(CNS(=O)(=O)c3cccc(F)c3)cc2)CC1`, “inactive”; in that of `Cc1cccn2c(=O)c(C=O)c(Nc3ccc(S(N)(=O)=O)cc3)nc12`, 5.86 µM (active).
`O=C(NCCCn1ccnc1)c1cc2c(s1)CCCC2`: the Potency entry was “inactive”.
On the same count and under the same terms, the result for `COc1ccc(-c2nnc(SCC(=O)Nc3cccnc3Cl)n2C)cc1` reads “inactive”; that for `CC(=O)c1cccc(CN2CCC(CO)(Cc3ccccc3)CC2)c1`, “inactive”.
For the compound `Cc1ccc(OCCCC(=O)Nc2ccc3c(c2)OCCO3)cc1`, the Potency result was “inactive”.
The same measure, in the same setting: in the case of `CCCNC(=O)NCc1ccc(N2CCCC2=O)cc1` it was “inactive”.
Still for that read-out and setting: the result for `COc1cccc(Cn2cc(/C=N/NC(=O)c3cc(O)cc(O)c3)c3ccccc32)c1` reads “inactive”; that for `CCCn1c(N)c(N(CCOC)C(=O)C2CCCC2)c(=O)[nH]c1=O`, “inactive”.
The same measure, in the same setting: in the case of `CC(C)C(NS(=O)(=O)c1cccs1)C(=O)Nc1nc(C(C)(C)C)cs1` (configuration not stated) it was 13.1 µM (active); in that of `CCN(CC(=O)N1CCCC1)S(=O)(=O)c1ccc(F)cc1`, “inactive”; in that of `Cc1cc(C)c2c(Cn3ccnc3)cc(=O)oc2c1`, “inactive”.
As for `CSc1ccc(-c2c(C#N)c(N)nc3c2c(C)nn3-c2ccccc2)cc1`, the Potency is 2.08 µM (active).
As for `O=c1cc(CSc2ccccn2)nc(N2CCN(c3ccccc3)CC2)[nH]1`, the activity change, negative = inhibition is -8.4% [at 5.75 µM].
In the case of `Cc1ccc(Nc2nnc(SC(C)C(=O)NC3CC3)s2)cc1` (configuration not stated), the Potency was 14.7 µM (active).
Still for that read-out and setting: the result for `COc1ccc(C(=O)OCC(=O)Nc2cccc(C(C)=O)c2)cc1OC` reads “inactive”; that for `COc1ccc(NC(=O)N2CCCC(C(=O)Nc3ccccc3OC)C2)cc1` (configuration not stated), “inactive”; that for `CCn1c(SCC(=O)NCC2CCCO2)nc2ccccc21` (configuration not stated), “inactive”.
Still for that read-out and setting: the result for `CN(C)S(=O)(=O)c1ccc(Cl)c(NC(=O)COC(=O)CC(NC(N)=O)c2ccc(Cl)cc2)c1` (configuration not stated) reads “inactive”.
Consider `O=C(c1cc(COc2c(F)cccc2F)on1)N1CCSCC1`, for which the Potency entry is “inactive”.
On the same count and under the same terms, the result for `CCc1ccc(C(=O)NC(=S)Nc2ccccc2N2CCOCC2)cc1` reads “inactive”.
Take `O=S1(=O)CCN(Cc2ccccc2Cl)CC1`: the Potency result was “inactive”.
Still for that read-out and setting: in the case of `CC(C)CC(=O)Nc1cc(C(F)(F)F)ccc1N1CCOCC1` it was “inactive”; in that of `Cc1nnc(SCCCn2c(N3CCCCC3)nc3c2c(=O)[nH]c(=O)n3C)s1`, 2.08 µM (active); in that of `COC(=O)CNc1nc(Cl)nc(N2CCC(C)CC2)n1`, “inactive”.
`CCn1cc(/C=C(\NC(=O)c2cc(OC)c(OC)c(OC)c2)C(=O)N2CCN(C)CC2)c2ccccc21`: the Potency result was “inactive”.
Same read-out and setting: the result for `O=S(=O)(Nc1ccccc1Br)c1cccs1` reads “inactive”; that for `CC(C)NC(=O)N1CCN(c2ccncc2S(=O)(=O)N2CCCCC2)CC1`, “inactive”; that for `CCCCc1nc(NCc2ccccc2)c(C#N)c2c1CCCC2`, 5.22 µM (active).
Still for that read-out and setting: the result for `Cc1ccc(C)c(NC(=O)CN(C)C(=O)c2ccc3ncsc3c2)c1` reads “inactive”; that for `Cc1ccc(C)c(S(=O)(=O)N2CCN(CC(=O)Nc3ccc([N+](=O)[O-])cc3)CC2)c1`, 10.4 µM (active).
`CC(=O)NS(=O)(=O)c1ccc2c(c1)Cc1cc(S(=O)(=O)NC(C)=O)ccc1-2`: the Potency result is “inactive”.
Same read-out and setting: the result for `COc1cccc2[nH]c(C(=O)NCCc3ccccc3)cc12` reads “inactive”; that for `CC1CCCCN1S(=O)(=O)c1ccc(S(=O)(=O)N(CC(=O)Nc2ccccc2)Cc2cccs2)cc1` (configuration not stated), 4.65 µM (active); that for `O=C(NCCS(=O)(=O)c1ccc(Br)cc1)c1ccccc1Cl`, “inactive”.
On to `O=C(CCNC(=O)c1ccc(Br)cc1)Nc1cccc(S(=O)(=O)N2CCCCC2)c1`, for which the Potency result was “inactive”.
With `COc1ccc(NC(=O)CSc2ccc(-c3ccco3)nn2)c(OC)c1`, the Potency was 14.7 µM (active).
On the same count and under the same terms, the result for `CN(C)c1ccc2c(=O)[nH][nH]c(=O)c2c1` reads “inactive”; that for `O=C(Nc1ccc(O)cc1)c1ccc(NC(=O)c2ccco2)cc1`, “inactive”.
On the same count and under the same terms, in the case of `CCC(CC)c1nnc(NC(=O)/C=C/c2ccco2)s1` it was “inactive”.
On the same count and under the same terms, the result for `CCOc1c(OC)cc(C2C(C#N)=C(N)Oc3n[nH]c(-c4ccncc4)c32)cc1OC` (configuration not stated) reads “inactive”; that for `O=C(c1ccco1)N1CCN(C(=O)C2CC(c3ccc(F)cc3)=NO2)CC1` (configuration not stated), 7.38 µM (active); that for `O=C(CCc1nc2ccccc2c(=O)[nH]1)OCC(=O)c1cccc(Cl)c1`, “inactive”.
In the case of `O=C(Nc1ccc(N2CCOCC2)c(Cl)c1)c1ccc(S(=O)(=O)N2CCOCC2)cc1`, the Potency result is “inactive”.
The same measure, in the same setting: in the case of `COc1ccc(NC(=O)CCCNC(=O)Cn2cnc3sc4c(c3c2=O)CCCC4)cc1OC` it was “inactive”.
Still for that read-out and setting: in the case of `CC(C)CNc1ncnc2c1cnn2Cc1ccc(Cl)cc1` it was 11.7 µM (active).
Still for that read-out and setting: the result for `COc1ccc(Cn2c(O)c(/C=C3/C=CC=N3)c(=O)[nH]c2=O)cc1` reads “inactive”; that for `COc1ccccc1C(CNC(=O)c1cccc(S(=O)(=O)Nc2ccc(F)cc2)c1)N(C)C` (configuration not stated), 8.28 µM (active); that for `Cc1ccc(Cn2c(SCC(=O)N/N=C/c3ccccc3OCC(=O)O)nc3ccccc32)cc1`, “inactive”.
For the compound `CCC(=O)NCc1cc(-c2nn(C)c(=O)c3ccccc23)ccc1OC`, the Potency entry was “inactive”.
Same read-out and setting: the result for `CC(=O)c1c(C)oc2ccc(NS(=O)(=O)c3ccc(C(=O)O)cc3)cc12` reads “inactive”.
The same measure, in the same setting: in the case of `CCOC(=O)c1nnn(-c2nonc2-n2cccc2)c1CN1CCC(C(=O)OCC)CC1` it was 0.928 µM (active); in that of `COc1cc(C(=O)NNC(=O)CN2C(=O)NC3(CCCC3)C2=O)cc(OC)c1OC`, “inactive”; in that of `N#Cc1ccsc1NC(=O)CN1CCCCC1`, “inactive”.
Still for that read-out and setting: the result for `Cc1ccc(CN2CC(C(=O)N3CCN(S(=O)(=O)c4ccccc4)CC3)CC2=O)cc1` (configuration not stated) reads “inactive”; that for `Cn1c(=NC(=O)c2cnccn2)sc2ccccc21`, 11.7 µM (active).
`COC(=O)c1cc(S(=O)(=O)N2CCC(C(N)=O)CC2)oc1C`: the Potency result was “inactive”.
As to `O=C(Cc1cccc2ccccc12)NNC(=O)Nc1ccc(Cl)cc1`, the Potency entry is “inactive”.
The same measure, in the same setting: in the case of `Cc1nc2ccccc2c(=O)n1NC(=O)c1ccccc1` it was “inactive”; in that of `Cc1sc2nc(SCC(N)=O)n(C)c(=O)c2c1C`, “inactive”; in that of `Cc1ccc(C(C)C)cc1OCCN1CCCC1`, “inactive”.
`CC(C)C[C@H](NC(=O)[C@@H]1O[C@H]1C(=O)O)C(=O)NCCCCN=C(N)N`: the Potency was 3.29 µM (active).
The same measure, in the same setting: in the case of `O=C(NC1CCCC1)C(=O)c1c[nH]c2ccccc12` it was “inactive”; in that of `S=C(NCc1ccc(Cl)cc1)NC12CC3CC(CC(C3)C1)C2`, 11.7 µM (active); in that of `COCCOC1CCN(C(=O)c2ccc(OC)c(OC3CCN(C(C)C)CC3)c2)CC1`, “inactive”.
Regarding `CCc1noc(C)c1C(=O)Nc1nc2ccc(OC)cc2s1`, the Potency result is “inactive”.
For the compound `Cc1cccc(N2CCN(S(=O)(=O)c3ccc(-c4cc(C)no4)s3)CC2C)c1` (configuration not stated), the Potency result was “inactive”.
The same measure, in the same setting: in the case of `O=C(CCC(=O)N/N=C/c1ccc(Br)o1)N/N=C/c1ccc(Br)o1` it was “inactive”.
Still for that read-out and setting: the result for `COc1ccc(/C=C/C(=O)NC(=S)NN2CCCCC2c2cccnc2)cc1` (configuration not stated) reads 13.1 µM (active); that for `Cc1ccc(OCC(=O)c2cc(C)n(Cc3ccco3)c2C)c([N+](=O)[O-])n1`, “inactive”.

Values taken from PubChem BioAssay AID504834 (National Center for Advancing Translational Sciences (NCATS), 2011).
